From PubChem BioAssay AID1159580 (chemical genetic matrix, 2015)
The whole screen tested about 5,500 compounds, of which about 2,000 (36%) were called active. Inconclusive results (about 18%) are left out. Rule as the data show it: active = normalized growth mostly below about 0.91 (no sharp cut-off); inconclusive = no clear call, values can overlap the other calls; inactive = mostly above about 0.92. This is one part of the list.

Test: chemical genetic growth profiling, strain panel (AID 1159580);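 also: tested at 20 µM; growth read once vehicle control cultures reached saturation at 30 °C; 1 = growth at the plate median or of vehicle wells; lower values mean less growth of the strain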
Details: growth OD

Measured: normalized growth

C[C@]12CCC(=O)C=C1CCC1C2C(=O)C[C@@]2(C)C1CC[C@]2(O)C(=O)CO (stereo partly drawn)
inactive: S. cerevisiae deletion strains, locus YJL187C, strain SWE1, stronger effect = lower value 1.01 | S. cerevisiae deletion strains, locus YJR043C, strain POL32, stronger effect = lower value 1 | S. cerevisiae deletion strains, locus YJR066W, strain TOR1, stronger effect = lower value 0.967 | S. cerevisiae deletion strains, locus YKL009W, strain mrt4, stronger effect = lower value 1.06 | S. cerevisiae deletion strains, locus YKL068W, stronger effect = lower value 1.01 | S. cerevisiae deletion strains, locus YKL085W, strain MDH1 (second series), stronger effect = lower value 0.994 | S. cerevisiae deletion strains, locus YKL085W, strain MDH1, stronger effect = lower value 0.994 | S. cerevisiae deletion strains, locus YKL160W, strain elf1, stronger effect = lower value 1 | S. cerevisiae deletion strains, locus YKR001C, strain vps1, stronger effect = lower value 0.998 | S. cerevisiae deletion strains, locus YKR026C, strain gcn3, stronger effect = lower value 0.99 | S. cerevisiae deletion strains, locus YKR091W, strain srl3, stronger effect = lower value 0.999 | S. cerevisiae deletion strains, locus YLL001W, strain dnm1, stronger effect = lower value 1.03 | S. cerevisiae deletion strains, locus YLL026W, stronger effect = lower value 1 | S. cerevisiae deletion strains, locus YLL041C, strain sdh2, stronger effect = lower value 1.01 | S. cerevisiae deletion strains, locus YLR027C, strain aat2, stronger effect = lower value 1.01 | S. cerevisiae deletion strains, locus YLR039C, strain RIC1, stronger effect = lower value 1.01 | S. cerevisiae deletion strains, locus YLR058C, strain SHM2, stronger effect = lower value 0.981 | S. cerevisiae deletion strains, locus YLR102C, strain apc9, stronger effect = lower value 0.995 | S. cerevisiae deletion strains, locus YLR113W, strain HOG1, stronger effect = lower value 0.951 | S. cerevisiae deletion strains, locus YLR221C, strain rsa3, stronger effect = lower value 1 | S. cerevisiae deletion strains, locus YLR258W, strain gsy2, stronger effect = lower value 1.01 | S. cerevisiae deletion strains, locus YLR262C, strain YPT6 (second series), stronger effect = lower value 0.995 | S. cerevisiae deletion strains, locus YLR262C, strain YPT6, stronger effect = lower value 1.03 | S. cerevisiae deletion strains, locus YLR268W, strain sec22, stronger effect = lower value 1.05 | S. cerevisiae deletion strains, locus YLR320W, strain mms22, stronger effect = lower value 0.988 | S. cerevisiae deletion strains, locus YLR330W, strain CHS5, stronger effect = lower value 1 | S. cerevisiae deletion strains, locus YLR342W, strain FKS1 (second series), stronger effect = lower value 1.03 | S. cerevisiae deletion strains, locus YLR342W, strain FKS1, stronger effect = lower value 0.992 | S. cerevisiae deletion strains, locus YLR357W, strain rsc2, stronger effect = lower value 0.993 | S. cerevisiae deletion strains, locus YLR370C, strain arc18, stronger effect = lower value 1.01 | S. cerevisiae deletion strains, locus YLR371W, strain rom2, stronger effect = lower value 1.01 | S. cerevisiae deletion strains, locus YLR384C, strain iki3, stronger effect = lower value 1 | S. cerevisiae deletion strains, locus YLR418C, strain cdc73, stronger effect = lower value 1.03 | S. cerevisiae deletion strains, locus YML016C, strain PPZ1, stronger effect = lower value 1 | S. cerevisiae deletion strains, locus YML032C, strain rad52, stronger effect = lower value 0.957 | S. cerevisiae deletion strains, locus YML120C, strain ndi1, stronger effect = lower value 1.02 | S. cerevisiae deletion strains, locus YML124C, strain tub3, stronger effect = lower value 1 | S. cerevisiae deletion strains, locus YMR058W, strain fet3, stronger effect = lower value 0.998 | S. cerevisiae deletion strains, locus YMR078C, strain ctf18, stronger effect = lower value 1 | S. cerevisiae deletion strains, locus YMR125W, strain sto1, stronger effect = lower value 1 | S. cerevisiae deletion strains, locus YMR129W, stronger effect = lower value 0.989 | S. cerevisiae deletion strains, locus YMR205C, strain PFK2, stronger effect = lower value 0.987 | S. cerevisiae deletion strains, locus YMR223W, strain ubp8, stronger effect = lower value 0.977 | S. cerevisiae deletion strains, locus YMR231W, strain pep5, stronger effect = lower value 1.01 | S. cerevisiae deletion strains, locus YMR263W, strain SAP30, stronger effect = lower value 1 | S. cerevisiae deletion strains, locus YMR307W, strain GAS1, stronger effect = lower value 1.03 | S. cerevisiae deletion strains, locus YNL067W, strain RPL9B, stronger effect = lower value 1 | S. cerevisiae deletion strains, locus YNL071W, strain lat1, stronger effect = lower value 1.01 | S. cerevisiae deletion strains, locus YNL183C, strain NPR1, stronger effect = lower value 0.926 | S. cerevisiae deletion strains, locus YNL209W, strain ssb2, stronger effect = lower value 1 | S. cerevisiae deletion strains, locus YNL233W, strain BNI4, stronger effect = lower value 0.994 | S. cerevisiae deletion strains, locus YNL248C, strain rpa49, stronger effect = lower value 1 | S. cerevisiae deletion strains, locus YNL250W, strain rad50, stronger effect = lower value 0.999 | S. cerevisiae deletion strains, locus YNL271C, strain bni1, stronger effect = lower value 1 | S. cerevisiae deletion strains, locus YNL298W, strain CLA4, stronger effect = lower value 1.02 | S. cerevisiae deletion strains, locus YNL307C, strain MCK1, stronger effect = lower value 1.01 | S. cerevisiae deletion strains, locus YNL322C, strain KRE1 (second series), stronger effect = lower value 1 | S. cerevisiae deletion strains, locus YNR049C, strain mso1, stronger effect = lower value 1.01 | S. cerevisiae deletion strains, locus YNR052C, strain pop2, stronger effect = lower value 1 | S. cerevisiae deletion strains, locus YOL012C, strain htz1 0.71 | S. cerevisiae deletion strains, locus YOL147C, strain pex11, stronger effect = lower value 1.01 | S. cerevisiae deletion strains, locus YOR001W, strain rrp6, stronger effect = lower value 1.01 | S. cerevisiae deletion strains, locus YOR061W, strain CKA2, stronger effect = lower value 1.01 | S. cerevisiae deletion strains, locus YOR069W, strain VPS5, stronger effect = lower value 1.01 | S. cerevisiae deletion strains, locus YOR070C, strain gyp1, stronger effect = lower value 1.01 | S. cerevisiae deletion strains, locus YOR080W, strain dia2, stronger effect = lower value 1 | S. cerevisiae deletion strains, locus YOR083W, strain WHI5, stronger effect = lower value 1 | S. cerevisiae deletion strains, locus YOR106W, strain vam3, stronger effect = lower value 1.01 | S. cerevisiae deletion strains, locus YOR136W, strain idh2, stronger effect = lower value 1.01 | S. cerevisiae deletion strains, locus YOR144C, strain elg1, stronger effect = lower value 1 | S. cerevisiae deletion strains, locus YOR184W, strain ser1, stronger effect = lower value 1.03 | S. cerevisiae deletion strains, locus YOR231W, strain MKK1, stronger effect = lower value 0.985 | S. cerevisiae deletion strains, locus YOR265W, strain rbl2, stronger effect = lower value 1.02 | S. cerevisiae deletion strains, locus YOR270C, strain vph1, stronger effect = lower value 1.04 | S. cerevisiae deletion strains, locus YOR290C, strain snf2, stronger effect = lower value 0.964 | S. cerevisiae deletion strains, locus YOR316C, strain cot1, stronger effect = lower value 1 | S. cerevisiae deletion strains, locus YPL051W, strain arl3, stronger effect = lower value 1.02 | S. cerevisiae deletion strains, locus YPL055C, strain LGE1, stronger effect = lower value 0.992 | S. cerevisiae deletion strains, locus YPL078C, strain atp4, stronger effect = lower value 1.01 | S. cerevisiae deletion strains, locus YPL106C, strain sse1, stronger effect = lower value 0.96 | S. cerevisiae deletion strains, locus YPL240C, strain hsp82, stronger effect = lower value 0.981 | S. cerevisiae deletion strains, locus YPL256C, strain CLN2, stronger effect = lower value 0.981 | S. cerevisiae deletion strains, locus YPR119W, strain clb2, stronger effect = lower value 1 | S. cerevisiae deletion strains, locus YPR141C, strain kar3, stronger effect = lower value 0.994 | S. cerevisiae deletion strains, locus YPR163C, strain tif3, stronger effect = lower value 0.996 | S. cerevisiae deletion strains, locus YPR167C, strain met16, stronger effect = lower value 1.01 | S. cerevisiae deletion strains, strain wtn01, stronger effect = lower value 1.05 | S. cerevisiae strains, strain wild type, stronger effect = lower value 0.995
